Inconclusive results are not listed. The source made the active and inactive calls. Calls follow the shape of the dose curve; as a rule, active = well fitted inhibition curve with a large enough effect; inconclusive = small, poorly fitted or top-dose-only effect; inactive = flat fitted curve, though single readings scatter.
% is scaled to controls: 0 for no effect and ±100 for the full control effect.

The nature of this test: P-glycoprotein substrates identified in KB-8-5-11 adenocarcinoma cell line, qHTS therapeutic library screen (AID 1346987). Also: nearly all actives have a fitted effect of over 65% in size. The settings on record: KB-8-5-11 (P-gp overexpressing) viability, CellTiter-Glo, 72 h; series mostly up to 44.5 µM; activity change, negative = cytotoxicity: at the top concentration. The essentials:
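Luminescence from CellTiter-Glo, read 5 min after addition, quantified survival of KB-8-5-11 (P-gp-overexpressing) cells exposed to compounds for 72 h. AC50 was derived from concentration-response curves.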
Background: Quantitative high-throughput screening tests each substance at several concentrations.
As for `CC(=O)OC1C(CO)OC(O[C@H]2[C@H](OC(=O)[C@]34CCC(C)(C)C[C@H]3C3=CCC5[C@@]6(C)CC[C@H](O[C@@H]7O[C@H](C(=O)O)[C@@H](O)[C@H](O[C@@H]8OC[C@@H](O)[C@H](O)[C@H]8O)[C@H]7O[C@@H]7O[C@H](CO)[C@H](O)[C@H](O)[C@H]7O)[C@@](C)(C=O)C6CC[C@@]5(C)[C@]3(C)C[C@H]4O)O[C@H](C)[C@H](OC3OC(C)C(OC4OCC(O)C(O)C4O)C(O)C3O)[C@@H]2O)C(O)C1O` (some centres undefined), the activity change, negative = cytotoxicity is 1.85% [at 9.29 µM] (inactive).

As to `COc1cc(C)c(C(=O)O[C@@H]2[C@H](O)[C@@H](CO)O[C@H]2n2ccc(=O)[nH]c2=O)c(OC)c1`, the “outcome” value was “inactive [at 17.3 µM]”.

In the case of `Cc1noc2c1-c1ccccc1C(c1ccc(Cl)cc1)=N[C@H]2CC(N)=O`, the “activity change, negative = cytotoxicity” value is -10.5% (inactive). Consider `O=C(O[C@@H]1O[C@H](CO)[C@@H](O)[C@H](O)[C@H]1O)c1ccccc1`, for which the compound was classed as inactive.

For the compound `COc1ccnc2[nH]cc(C(=O)C(=O)N3CCN(C(=O)c4ccccc4)CC3C)c12` (centres undefined), the call was inactive.

For `CC(=O)c1ccc(O[C@@H]2OC[C@@H](O)[C@H](O)[C@H]2O[C@]2(CO)O[C@H](CO)[C@@H](O)[C@@H]2O)c(O)c1`, the “activity change, negative = cytotoxicity” value is 4.09% [at 17.3 µM] (inactive). Same read-out and setting: for `CC(C)=CCC/C(C)=C/CO[C@@H]1O[C@H](CO[C@@H]2O[C@@H](CO)[C@H](O)[C@H]2O)[C@@H](O)[C@H](O)[C@H]1O` the value was 2.32% [at 17.3 µM] (inactive). Consider `Cc1occc(=O)c1O[C@@H]1O[C@H](CO[C@@H]2OC[C@](O)(CO)[C@H]2O)[C@@H](O)[C@H](O)[C@H]1O`, for which the “outcome” value was “inactive [at 17.3 µM]”.

For `C=C1CCC2(OC1)OC1CC3C4CC=C5CC(O)CC(O[C@@H]6OC[C@H](OC(=O)C(O)C(C)CC)[C@H](O)[C@H]6O[C@@H]6O[C@@H](C)[C@H](O)[C@@H](O)[C@H]6O)C5(C)C4CCC3(C)C1C2C` (some centres undefined), the outcome was “inactive [at 9.29 µM]”.

Consider `C=CC(C)(C)C12Nc3c(ccc4c3OC(C)(C)C=C4)C1(O)CC1C(=O)N3CCCC3C(=O)N12` (centres undefined), for which the “outcome” value was “inactive [at 17.3 µM]”. Still for that read-out and setting: under `C/C=C/C=C/[C@@H]1O[C@](O)([C@H](CC)C(=O)NC/C=C/C=C(\C)[C@@H](OC)[C@@H](C)[C@@H]2O[C@H](/C=C/C=C/C=C(\C)C(=O)c3c(O)ccn(C)c3=O)[C@H](O)[C@@H]2O)[C@H](O)[C@H](O)C1(C)C` stands “inactive [at 9.29 µM]”. On the same count and under the same terms, under `CC1=C2CC(C)(C)CC2C(O)C2=C(C1)C(=O)OC2O` (centres undefined) stands “inactive”.

In the case of `C=CC(C)(O)CC/C=C(\C)C(=O)O[C@@H]1[C@@H](O)[C@H](OC(C)(C=C)CC/C=C(\C)C(=O)O[C@@H]2O[C@H](CO)[C@@H](O)[C@H](O)[C@H]2O)O[C@H](CO)[C@H]1OC(=O)/C(C)=C/CCC(C)(O)C=C` (some centres undefined), the activity change, negative = cytotoxicity was 2.84% [at 9.29 µM] (inactive). On the same count and under the same terms, for `C[C@@H]1O[C@@H](O[C@@H]2[C@@H](O)[C@H](O[C@H]3[C@H](O[C@H]4CC[C@@]5(C)C(CC[C@]6(C)C5CC=C5[C@@H]7CC(C)(C)CC[C@]7(C(=O)O[C@@H]7O[C@H](CO)[C@@H](O)[C@H](O)[C@H]7O)CC[C@]56C)C4(C)C)O[C@H](C(=O)O)[C@@H](O)[C@@H]3O)OC[C@H]2O)[C@H](O)[C@H](O)[C@H]1O` (some centres undefined) the value was 6.37% [at 9.29 µM] (inactive).

Take `C=C(CO)C(=O)O[C@H]1C[C@@]23O[C@@H]2CC/C(=C/[C@H]2OC(=O)C(=C)[C@H]12)CO[C@H]3O`: the “activity change, negative = cytotoxicity” value is 7.3% (inactive). For the compound `CC1=CC(=O)C2C(C)(C)CCC[C@]2(C)[C@H]1CC[C@H](C)CC(=O)O` (some centres undefined), the call was inactive.

`CC1CCCCCCCc2cc(O)cc(O)c2C(=O)O1` (centres undefined): the “activity change, negative = cytotoxicity” value was 0.517% (inactive). The same measure, in the same setting: under `CC(=C\C(C)O)/C=C(\C)C(=O)CC1CC(CC(N)=O)CC(=O)O1` (centres undefined) stands 5.12% (inactive). Turning to `C/C=C(\C)C(=O)OCC1OC(OCC2OC(OC3(CO)OC(CO)C(O)C3O)C(O)C(O)C2O)C(O)C(O)C1O` (centres undefined), the “activity change, negative = cytotoxicity” value was 1.91% [at 17.3 µM] (inactive). Consider `CC(CCc1ccc(O)cc1)O[C@@H]1O[C@H](CO[C@@H]2OC(CO)[C@H](O)[C@H]2O)[C@@H](O)[C@H](O)[C@H]1O` (some centres undefined), for which the “outcome” value was “inactive [at 17.3 µM]”. Consider `CC12CC(O)C(O)C=C1c1cc(O)cc(O)c1C(=O)O2` (centres undefined), for which the compound was classed as inactive.

For the compound `CC1(C)C[C@H](O)C[C@@]2(C)[C@H]1[C@H](O)C=C1COC(=O)[C@@]12O`, the call was inactive. Take `C[C@@]12CC3(S(=O)(=O)O)OC(O1)[C@]1(COC(=O)c4ccccc4)[C@H]3C[C@]21O[C@@H]1O[C@H](CO)[C@@H](O)[C@H](O)[C@H]1O`: the “activity change, negative = cytotoxicity” value was 8.93% [at 17.3 µM] (inactive).

With `COc1cc(/C=C/C(=O)O[C@H]2[C@@H]3C=CO[C@@H](O[C@@H]4O[C@H](CO)[C@@H](O)[C@H](O)[C@H]4O)[C@@H]3[C@@]3(CO)O[C@@H]23)ccc1O`, the “outcome” value is “inactive [at 17.3 µM]”.

These data come from PubChem BioAssay (NCATS).
